Bioassay records: PubChem, The Scripps Research Institute Molecular Screening Center
In the library only some 2% were active in any assay of this set; here they are far more common.
M1 ag parental: counter-screen for M1 agonists: effect in parental CHO-K1 cells. Fluo-8 calcium fluorescence; scaled to maximal ATP response, vehicle zero. activation, % at 3 µM. 360,000 compounds, 0.48% hits. AID 602248; in the data active = activation above about 15%;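 also: untransfected CHO-K1 host cells lacking M1 receptor as counterscreen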
CHRM4 antagonist: CHRM4 antagonism in calcium assay; P08173; CHO-hM4 cells, ACh EC80, Fluo-8 calcium fluorescence; inhibition, % at 3 µM; 360,000 compounds, 0.73% hits;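 active = inhibition above its plate's cutoff, the mean inhibition of sample wells plus 3 SD, cut at about 27% in these data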
Target sequence (P08173 whole entry, looked up): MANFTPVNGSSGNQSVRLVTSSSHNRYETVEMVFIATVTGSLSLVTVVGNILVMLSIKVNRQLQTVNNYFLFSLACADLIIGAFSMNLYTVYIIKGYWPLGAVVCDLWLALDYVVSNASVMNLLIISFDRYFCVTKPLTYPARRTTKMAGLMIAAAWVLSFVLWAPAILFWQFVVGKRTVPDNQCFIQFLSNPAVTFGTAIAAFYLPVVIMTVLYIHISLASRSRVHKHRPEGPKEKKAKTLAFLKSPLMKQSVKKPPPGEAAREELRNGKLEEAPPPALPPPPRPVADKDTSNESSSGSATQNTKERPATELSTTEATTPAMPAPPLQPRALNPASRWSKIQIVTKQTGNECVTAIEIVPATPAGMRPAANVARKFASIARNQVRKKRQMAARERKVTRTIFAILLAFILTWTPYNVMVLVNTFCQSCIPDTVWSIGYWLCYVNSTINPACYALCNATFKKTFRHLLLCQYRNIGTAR
CHO-K1 Ca PAM: counter-screen for M1 PAMs: effect in parental CHO-K1 cells; ATP EC20, Fluo-8 calcium fluorescence; 0% at ATP EC20, 100% at ATP max; activation, % at 3 µM; 360,000 compounds, 0.02% hits;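 active = activation above the run cutoff, the mean activation of all test compounds plus 3 SD, cut at about 40% in these data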;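 also: peak over basal fluorescence ratio in a 140 s read after ATP addition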
CHRM4 PAM: potentiates acetylcholine response at human M4 receptor; P08173; CHO-K1 hM4/Gqi5, Fluo-8 calcium fluorescence, ACh EC20; 0% = ACh EC20, 100% = maximal ACh; activation, % at 3 µM; 360,000 compounds, 0.4% hits; AID 624126;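 active = activation above its plate's cutoff, the mean activation of sample wells plus 3 SD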
CHO-K1 Ca antag: M1 antagonist counterscreen hit in parental CHO-K1 cells. ATP-induced calcium, Fluo-8 fluorescence. 360,000 compounds, 0.6% hits. inhibition, % at 3 µM. AID 602250;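 active = inhibition above a per-plate cutoff, the plate's mean sample inhibition plus 3 SD, cut at about 24% in these data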
M4 ag: agonists of human muscarinic M4 receptor (CHRM4); P08173; CHO-K1 hM4/Gqi5, Fluo-8 calcium fluorescence; vehicle 0%, full acetylcholine response 100%; activation, % at 3 µM; 360,000 compounds, 0.14% hits;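 active = activation above the run mean over all test wells plus 3 SD, cut at about 32% in these data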;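 also: peak over basal fluorescence ratio per well then scaled between controls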
Each line names hits and unclear results; the compound was inactive in the other large screens.

CC(C)c1[nH]nc2c1C1(CCN(Cc3ccccc3)CC1)C(C#N)=C(N)O2	CHRM4 antagonist 32
CCN(CC)C(=O)Cn1cc(C(=O)C(=O)N(C)C2CCN(C)CC2)c2ccccc21	CHRM4 PAM 17
COc1ccc(N2CCN(S(=O)(=O)c3cccc4nsnc34)CC2)cc1	none
CCOc1ccc(N(CC(=O)NC2CC3CCC2C3)S(=O)(=O)c2ccc(C)cc2)cc1 (stereo not drawn)	CHRM4 PAM 22.5
CCc1c(-c2ccccc2)ncn1Cc1cccc(-c2ccccc2)c1	none (no result: M1 ag parental, CHO-K1 Ca PAM, CHO-K1 Ca antag)
O=C1CN(C(=O)c2cc3ccccc3oc2=O)C(c2ccc(F)cc2)c2cc(F)ccc2N1 (stereo not drawn)	CHO-K1 Ca antag 25
O=C(O)C1CC=CCC1C(=O)c1ccccc1 (stereo not drawn)	none
COc1ccc(NC(=O)N(C)C[C@H]2Oc3c(NC(=O)Nc4ccc(C(F)(F)F)cc4)cccc3C(=O)N([C@H](C)CO)C[C@@H]2C)cc1	CHRM4 antagonist 29, M4 ag 37
O=C(CNCCO)N1N=C(c2cccs2)CC1c1cccs1 (stereo not drawn)	none
Cc1ccc(NC(=O)c2nc(S(=O)(=O)Cc3ccccc3)ncc2Cl)cc1	CHRM4 antagonist 45.8
COC1=CC(=NCl)C=CC1=NCl	none
CCc1nc(SCc2ccc(Cl)cc2)n[nH]1	none
OC(c1ccc(F)cc1)c1nc(-c2cc3ccccc3o2)cs1 (stereo not drawn)	M4 ag 61.0
CC1C(=O)N(Cc2cn(Cc3ccco3)nn2)CCS(=O)(=O)N1Cc1ccc(-c2ccc(Cl)cc2)cc1 (stereo not drawn)	CHO-K1 Ca antag 28.2
Cc1ccc(C(C)C)c(OCCn2ccnc2C)c1	CHRM4 antagonist 52
COc1ccccc1-c1c(C(F)(F)F)oc2cc(OC(=O)c3ccc([N+](=O)[O-])cc3)ccc2c1=O	CHRM4 PAM 21.2
O=C(C1CC(=O)N(C2CCCC2)C1)N1CCN(c2ccc(F)cc2)CC1 (stereo not drawn)	none
CCOC(=O)c1nc2nc(C)cc(=O)n2[nH]1	none
O=C(c1cc(COc2ccc(F)cc2Cl)on1)N1CCN(C2CCCCC2)C(=O)C1	M1 ag parental 20.9
COc1cc(/C=C2\SC(=Nc3ccc(Cl)c(C(=O)O)c3)NC2=O)c(Br)c(Br)c1O	M1 ag parental 41.9, CHO-K1 Ca antag 26.8, M4 ag 50.9
CC1CCN(CC[C@H]2CCCN2S(=O)(=O)c2cccc(O)c2)CC1	CHRM4 antagonist 50.6
CC(=O)OCCCCCCCCCCC[N+]1(C)CCCCC1	CHRM4 antagonist 56
Cn1c2ccccc2c(=O)c2ccc(C#CC3(O)CCCCC3)cc21	M4 ag 37
COc1ccc(C(=O)NCCS(=O)(=O)NCc2ccco2)cc1	none
O=C(CSc1nnc(-c2cccnc2)s1)Nc1ccnc2ccccc12	CHO-K1 Ca antag 26
COc1ccccc1N1CCN(C(=O)C2CCCN(S(=O)(=O)c3ccc4c(c3)oc(=O)n4C)C2)CC1 (stereo not drawn)	M1 ag parental 20.6
CSCCC(=O)N1CCCC(N(C)CCc2ccccc2)C1 (stereo not drawn)	none
CCN(CC)CCCN(C(=O)c1cccs1)c1nc(-c2ccc(OC)cc2)cs1	none
Cc1cc(Cl)ccc1NC(=S)NCc1ccc(S(N)(=O)=O)cc1	none
O=C(CCC(=O)N1CCN(c2ccc(F)cc2)CC1)N1CCN(c2ccc(F)cc2)CC1	none
CN1CCc2nc3ccc(Cl)cc3c(-c3ccccc3Cl)c2C1	CHRM4 antagonist 69.6
O=S(=O)(Nc1nc2ccccc2[nH]1)c1ccccc1	none
O=C(O)C1CCN(C(=O)c2cccc3ccccc23)CC1	CHRM4 PAM 18
Cc1sc2ncnc(NCC3COc4ccccc4O3)c2c1C (stereo not drawn)	CHRM4 antagonist 32, CHO-K1 Ca antag 27
NC(=O)CCN1CCN(Cc2nc(C(c3ccccc3)c3ccccc3)no2)CC1	none
O=C(Nc1ccccc1)c1ccc(Br)c(S(=O)(=O)Nc2ccccn2)c1	none
COc1ccc(Cl)cc1NC(=O)C(=O)NCc1ccncc1	none
CNC(=O)COC(=O)c1ccc(NS(=O)(=O)c2ccc3c(c2)OCCO3)cc1	none
Cc1ccccc1NC(=O)N1CCCC(c2nc(-c3ccc(C(C)C)cc3)no2)C1 (stereo not drawn)	M1 ag parental 16.7
Cc1nnc(NC(=O)C2CCCO2)s1 (stereo not drawn)	none
Cc1n[nH]c(C)c1S(=O)(=O)N1CCCCCC1	none
O=C1CSC(=Nc2ccc(Cl)cc2)N1Cc1ccco1	CHO-K1 Ca antag 29
COC(=O)c1cccc(NC(=O)Nc2ccc(Cl)cc2)c1	none
CCCCn1c(-c2ccc(Cl)cc2)nc2c(=O)n(C)c(=O)[nH]c21	none
COc1cc(CN2C[C@@H](CO)O[C@@H](n3cnc4c(NCC(C)C)ncnc43)C2)cc(OC)c1OC	CHRM4 PAM 16.8
COc1cccc(C(=O)NCC(=O)N2CCN(c3ccc(C(F)(F)F)cn3)CC2)c1	CHO-K1 Ca antag 27.5
O=C(Nc1ccc(OC(F)(F)F)cc1)Nc1cccc([N+](=O)[O-])c1	M1 ag parental 16.4
CC(C)c1c(O)ccc2c1CC[C@H]1C(C)(C)CCC[C@]21C	CHO-K1 Ca antag 26.5
O=C(NC(=S)N1CCN(c2ccc([N+](=O)[O-])cc2)CC1)c1ccccc1F	none
COc1ccc(CCNc2ncnc3cc(OC)c(OC)cc23)cc1OC	M1 ag parental 16
CCc1nn(C(C)C(=O)N2CCN(c3ccccc3)CC2)c(=O)c2cc3occc3n12 (stereo not drawn)	none
O=C1NC(c2ccc(F)cc2)Oc2ccccc21 (stereo not drawn)	none
NC(=O)CSc1nc(O)cc(=O)n1-c1ccccc1	CHRM4 PAM 16.8
CC(=O)c1cc2c(cc1NS(=O)(=O)c1cccc(C(=O)O)c1)OCO2	none
Cc1cc(-n2cccn2)ccc1CN1CCN(C2CCCC2)C(CCO)C1 (stereo not drawn)	CHRM4 antagonist 99
CCOC(=O)C1=CC[C@@H](c2ccccc2)N(S(=O)(=O)c2ccc(C)cc2)[C@H]1C#N	CHRM4 antagonist 32
O=C(NCCCN1CCOCC1)NC1CCCCC1	none
CC1OC2CC(=O)OC2C2=C1C(=O)c1c(O)cccc1C2=O (stereo not drawn)	CHRM4 antagonist 29.2
COc1ccc(N2C(=O)CC(N3CCN(S(=O)(=O)c4cc(C)ccc4C)CC3)C2=O)cc1 (stereo not drawn)	M1 ag parental 16.1
CCC(=O)Nc1nnc(S(=O)(=O)N2CCc3ccccc32)s1	none
